# Data: the supplement of paper PMC11001985
# Unmarked numbers belong to inactive results.
# Target: ATP1B3 (UniProt P54709)
# Assay: lysine labeling ratio R10:1 (500 µM / 50 µM probe), SILAC-ABPP in living cells; higher = lower intrinsic lysine reactivity toward the probe, active = 2 or less
# Details: HeLa, probe concentrations 500 vs 50 µM
# Procedure: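 Living HeLa cells (SILAC light/heavy) in PBS at room temperature were labeled with 50 µM versus 500 µM of the lysine-reactive, reductant-cleavable probe OPA-S-S-alkyne (SILAC labeling time not stated). Probe-modified peptides were CuAAC-biotinylated, captured on neutravidin and eluted with DTT/IAA, then quantified by LC-MS/MS. R = median peptide ratio per lysine (500/50 µM), combined over 3 forward and 3 reverse SILAC replicates. Ratios are capped at 20; R < 2 = hyper-reactive.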
# Chain of ATP1B3 (P54709 whole entry): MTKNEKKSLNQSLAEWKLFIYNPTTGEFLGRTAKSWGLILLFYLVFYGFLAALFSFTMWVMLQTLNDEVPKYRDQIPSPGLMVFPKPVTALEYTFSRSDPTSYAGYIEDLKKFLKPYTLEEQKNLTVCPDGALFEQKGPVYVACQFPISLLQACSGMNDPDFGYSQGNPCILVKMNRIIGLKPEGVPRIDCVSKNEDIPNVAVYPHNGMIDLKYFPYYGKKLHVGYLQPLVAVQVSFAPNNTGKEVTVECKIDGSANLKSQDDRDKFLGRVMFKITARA
smiles,measurement,setting,value
C#CCNC(=O)CCSSCCC(=O)NCCc1ccc(C=O)c(C=O)c1,lysine labeling ratio R10:1,lysine site: K182,5.21
same,lysine labeling ratio R10:1,lysine site: K220,0.695 (active)
same,lysine labeling ratio R10:1,lysine site: K259,3.28
same,lysine labeling ratio R10:1,lysine site: K266,2.22
same,lysine labeling ratio R10:1,lysine site: K274,9.2
